Bioassay records from PubChem BioAssay.
HTR5A ag = HTR5A agonists in luminescence cell assay, primary screen, counter-screen for OPRM1-OPRD1 heterodimer agonist project, full-deck HTS | 5-hydroxytryptamine receptor 5A (Homo sapiens), P47898 | cell-based | activation, % at 9.3 µM | 0.61% of 340,000 active; in the data active means activation mostly above about 9.5%, no sharp cut-off; inactive means mostly below about 7.6%;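 further: 0% = cells with vehicle only and 100% = reference agonist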
Target sequence (P47898 whole entry, looked up): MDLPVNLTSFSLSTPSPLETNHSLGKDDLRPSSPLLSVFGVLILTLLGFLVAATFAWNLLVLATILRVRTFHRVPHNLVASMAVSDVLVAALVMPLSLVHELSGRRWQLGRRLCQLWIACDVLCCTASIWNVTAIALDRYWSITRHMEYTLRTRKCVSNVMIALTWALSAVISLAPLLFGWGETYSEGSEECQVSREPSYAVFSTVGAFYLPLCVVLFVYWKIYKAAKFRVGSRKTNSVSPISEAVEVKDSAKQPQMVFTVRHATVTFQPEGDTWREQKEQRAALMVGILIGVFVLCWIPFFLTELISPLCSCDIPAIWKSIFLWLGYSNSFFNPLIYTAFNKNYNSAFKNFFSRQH
OPRM1-OPRD1 ag = agonists of OPRM1-OPRD1 heterodimerization, primary screen, cell-based, luminescence. 0.3% of 340,000 active. cells. activation, % at 9.3 µM. Mu-type opioid receptor (Homo sapiens) + Delta-type opioid receptor (Homo sapiens), …; in the data active means activation above about 18%;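 further: 0% = vehicle-treated cells and 100% = reference agonist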
HTR5A inv ctr = HTR5A inverse agonists in luminescence cell assay, primary screen, counter-screen for OPRM1-OPRD1 heterodimer inverse agonist project, full-deck HTS. 5-hydroxytryptamine receptor 5A (Homo sapiens), P47898. HTR5A cell line, inverse agonism. inhibition, % at 9.3 µM. 0.083% of 340,000 active; in the data active means inhibition mostly above about 23%, no sharp cut-off; inactive means mostly below about 18%;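 further: 0% = cells with DMSO and 100% = no-cell wells with DMSO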
sPLA2-III inh = human group III sPLA2 inhibitors, primary screen, biochemical, QFRET, BODIPY PC-A2 liposome substrate; Group 3 secretory phospholipase A2 (Homo sapiens), Q9NZ20; QFRET BODIPY PC-A2 liposome hydrolysis, fluorescence; inhibition, % at 12.2 µM; 0.56% of 370,000 active; AID 743126, 2013;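 active means inhibition above mean plus 3 SD of compounds lying within the high and low control bounds, cut at about 19% in these data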;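 further: 0% = median of test compound wells and 100% = no enzyme DMSO wells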
OPRM1-OPRD1 inv = inverse agonists of MOR-DOR heterodimerization, primary screen, cell-based, luminescence; Mu-type opioid receptor (Homo sapiens) + Delta-type opioid receptor (Homo sapiens), …; cell-based MOR-DOR heterodimer luminescence, inverse agonism; inhibition, % at 9.3 µM; 0.21% of 340,000 active; AID 504357, 2011; in the data active means inhibition above about 22%, passing the limit was not always enough;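 further: 0% = cells with DMSO and 100% = wells without cells with DMSO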
HTR2A ag = mouse Htr2a agonists via beta-arrestin recruitment, primary screen, cell-based, luminescence; 5-hydroxytryptamine receptor 2A (Mus musculus), P35363; CHO-K1 mHTR2A beta-arrestin complementation; percent of 30 µM serotonin response; activation, % at 7.6 µM; 0.66% of 360,000 active;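 active means activation above a run cutoff, the mean activation of all tested compounds plus 3 SD, cut at about 14% in these data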;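 further: 0% = plate median of compound wells and 100% = 30 µM serotonin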
OPRM1 ag = OPRM1 agonists via beta-arrestin recruitment, confirmation, counter-screen for mouse HTR2A agonist project, cell-based, luminescence, single concentration. shares compounds with HTR2A ag. U2OS OPRM1 beta-arrestin PathHunter; DMSO 0%, DAMGO 9.3 µM 100%. activation, % at 9.3 µM. 5.3% of 2,300 active. AID 624380, 2012;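 active means mean activation above the mean of DMSO-only wells plus 3 SD, cut at about 0.5% in these data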
m5-HT2A ag conf = mouse HTR2A agonists, beta-arrestin recruitment, confirmation, cell-based, luminescence, CHO-K1 PathHunter, triplicate; shares compounds with HTR2A ag; activation, % at 7.6 µM; DMSO 0%, 30 µM serotonin 100%; 19% of 2,300 active; AID 624381, 2012;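 active means mean activation across triplicates above the hit threshold derived in the original primary screen, cut at about 15% in these data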
An asterisk follows results filed as active; / = not tested or not shown. Rows were chosen to be rich in hits. Some 2.2% of all compounds tested hit in one or more screens of this group.

SMILES	HTR5A ag	OPRM1-OPRD1 ag	HTR5A inv ctr	sPLA2-III inh	OPRM1-OPRD1 inv	HTR2A ag	OPRM1 ag	m5-HT2A ag conf
COc1cc2c3nnc(-c4ccc(F)cc4)c-3cn(Cc3ccc(F)cc3)c2cc1OC	-0.3	0.7	0.9	-8.2	-3.4	17.7*	-0.4	14.6*
O=C(/C=C/c1ccncc1)c1ccc2c(c1)OCCO2	-0.9	-2.3	3.7	-4.5	11.8	5.1	/	/
CCc1ccccc1-n1nnnc1SCC(=O)Nc1cc(C)on1	3.2	-0.8	-9.2	-9.4	5.0	15.4*	0.3	6.7
CCC(C)N(C(=O)Cn1nc(Cc2ccncc2)c2ccccc2c1=O)C(C)CC (stereo not given)	/	/	/	2.8	/	/	/	/
CCCC1(C(=O)O)NC(c2cccc(OC)c2O)C2C(=O)N(c3ccccc3)C(=O)C21 (stereo not given)	0.6	-1.2	-1.9	-0.7	6.2	-0.7	/	/
O=C(NNC(=O)c1ccco1)c1cccc(Br)c1	1.4	-2.4	-17.4	-2.4	13.2	14.8*	-0.5	0.5
NC(=O)c1nsc(C(=O)N(c2ccccc2F)C(C(=O)NCc2ccc(F)cc2)c2ccc(O)cc2)c1N (stereo not given)	1.6	0.2	-3.9	-31.0	-1.0	22.6*	-0.3	2.2
COCC(=O)N[C@@H]1C[C@@H]2O[C@H](CO)CC[C@@H]2O[C@@H]1CCc1ccc(-c2ccccc2)cc1	/	/	/	-2.5	/	/	/	/
CC(NC(=O)c1ccc2ccccc2n1)c1ccc(S(N)(=O)=O)cc1 (stereo not given)	-3.5	1.0	10.4	-11.3	-7.7	16.6*	-0.1	0.9
COc1ccc(CN2CCN(c3ncccn3)CC2)c(OC)c1	0.2	0.5	-0.4	4.1	-2.6	38.5*	-0.4	99.2*
O=C(OCc1cccc(F)c1)c1ccc2c(=O)n3c(nc2c1)CCC3	-2.1	2.7	-5.1	-2.4	-13.6	18.5*	-0.6	-3.5
COc1ccc(CN2CCN(c3ccccn3)CC2)c(OC)c1	3.9	-0.3	-11.8	0.1	1.8	40.2*	-0.2	82.4*
Cc1ccc(-n2c(SCC(=O)NCC3CCCO3)nc3c(c2=O)SCC3)cc1 (stereo not given)	4.5	-2.2	-11.8	4.6	12.9	-3.3	/	/
COC(=O)c1ccc2c(=O)n(CCN3CCOCC3)c(SCC(=O)NCc3ccccc3)nc2c1	0.4	-2.0	-1.0	3.1	9.7	15.8*	-0.6	-4.9
CC(C)c1[nH]nc2c1C1(CCN(Cc3ccccc3)CC1)C(C#N)=C(N)O2	-3.6	-1.4	11.0	-5.7	7.0	30.7*	-0.5	-4.8
CCOC(=O)[C@H]1[C@H]2COc3ccccc3[C@@H]2N2C(=O)c3cc(F)c(F)cc3NC(=O)[C@@]12C	0.4	-2.1	16.2	-0.3	12.0	14.7*	-0.1	1.9
COc1cc(C=NN2CCN(C(c3ccccc3)c3ccccc3)CC2)cc(OC)c1OC(C)=O	/	/	/	4.1	/	/	/	/
CCOC(=O)[C@H]1[C@H]2COc3ccccc3[C@@H]2N2C(=O)c3cc(F)ccc3NC(=O)[C@@]12C	8.6	-0.9	-25.2	4.9	5.3	0.2	/	/
C=CCN(CC=C)CCOc1cccc2ccccc12	-0.2	2.4	-1.1	-8.2	-12.2	14.4*	0.3	22.9*
Cc1cc(C)nc(NS(=O)(=O)c2ccc(NS(=O)(=O)c3ccc(F)c(F)c3)cc2)n1	/	/	/	1.7	/	3.8	/	/
CCc1ccc(NC(=O)c2sccc2-n2cccc2)cc1	3.1	3.1	-18.4	-4.6	-19.3	14.8*	-0.4	-4.9
COCC(=O)N[C@H]1C[C@@H]2O[C@H](CO)CC[C@@H]2O[C@@H]1CCc1ccc(-c2ccccc2)cc1	/	/	/	-2.9	/	/	/	/
Nc1c(Cl)ncnc1N1CCCC1	2.0	-2.2	18.0	2.4	10.9	14.6*	-0.4	-2.8
COCCN(C(=O)COC(=O)CC1CCCCC1)c1c(N)n(Cc2ccccc2)c(=O)[nH]c1=O	-2.0	-2.1	4.8	6.2	10.7	-1.4	/	/
C=CCN(Cc1ccc2c(c1)OCO2)C(C#CCCCC)C(C)C (stereo not given)	/	/	/	1.6	/	/	/	/
SMILES	HTR5A ag	OPRM1-OPRD1 ag	HTR5A inv ctr	sPLA2-III inh	OPRM1-OPRD1 inv	HTR2A ag	OPRM1 ag	m5-HT2A ag conf
CCOC(=O)N1CCN(Cc2ccc3c(c2)OCO3)CC1	3.6	-0.7	15.8	-7.5	3.3	37.1*	-0.6	107.0*
Cc1c(C)c2ccc(OCC(=O)NCc3ccccn3)cc2oc1=O	3.1	-3.7	15.3	-4.9	18.9	5.5	/	/
CCOC(=O)Cn1cc(CN2CCS(=O)(=O)N(Cc3ccc(Cl)cc3)C(C(=O)OC)C2)nn1 (stereo not given)	/	/	/	6.2	/	/	/	/
CSc1cccc(NC(=S)N(CCCN2CCCC2)Cc2cccs2)c1	2.2	-0.3	-5.6	7.2	1.3	42.9*	-0.6	15.1*
CC(=O)Nc1ccc(S(=O)(=O)NCC2CCN(C(=O)C(=O)c3cccs3)CC2)cc1	/	/	/	-0.2	/	/	/	/
C=CCN=C1NC(c2ccccc2)C(C(=O)OC)=C(C)N1C (stereo not given)	/	/	/	-1.5	/	/	/	/
Cc1ccc(NC(=O)C2CCCN2C(=O)OCc2ccccc2)cc1F (stereo not given)	-4.2	-2.5	15.8	0.0	12.6	14.7*	-0.5	-5.1
CC1CC(C)CN(CCOCCSc2ccccc2)C1 (stereo not given)	4.2	2.8	-15.3	-4.6	-14.4	15.6*	-0.5	1.4
COC(=O)C1=C(C)N(Cc2ccccc2C(F)(F)F)C(=NCc2ccc(OC)cc2)NC1c1ccc(C(F)(F)F)cc1 (stereo not given)	/	/	/	0.4	/	/	/	/
O=C(Cn1cc([N+](=O)[O-])cn1)N1CCCc2ccccc21	0.9	-1.7	16.4	1.6	8.1	-5.2	/	/
